Test results: the supplement of paper PMC10849652
Targets with a hit are over-represented here; the source holds about 7,900 in all. About 0.6% of all pairs of compound and target were hits.

What was measured:
Experiment in all cases: log2 fold change, soluble protein after heating vs DMSO (PISA); higher = thermal stabilisation; K562 cells, 10 uM, 30 min; active = over 0.2 and 3.5 SD of the protein, either way, in both replicates (recomputed)
crizotinib = compound: C[C@@H](Oc1cc(-c2cnn(C3CCNCC3)c2)cnc1N)c1c(Cl)ccc(F)c1Cl [crizotinib]
In short: (§1)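 Thermal stability values are relative to control samples and come from duplicates. They are expressed as log2 fold changes. For measurement, K562 cells (2×10^6 cells/mL) received 10 μM compound for 30 min, and aliquots were heated for 3 min over 48°C-58°C, pooled, and extracted at 4°C in PBS with 0.5% NP-40. Soluble protein, the supernatant after 21,000xg for 90 min, was quantified by TMTpro 16plex LC-MS/MS with equalised channel sums.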

[1] = compound: C[C@@H]1COCCN1C2=NC(=NC(=C2)C3(CC3)S(=O)(=O)C)C4=C5C=CNC5=CC=C4
In short: as §1

[2] = compound: C[C@H](C1=CC=C(C=C1)C(=O)NC2=C3C=CNC3=NC=C2)N
In short: as §1

duvelisib = compound: C[C@H](Nc1ncnc2nc[nH]c12)c1cc2cccc(Cl)c2c(=O)n1-c1ccccc1 [duvelisib]
In short: as §1

gandotinib = compound: Cc1cc(Nc2cc(CN3CCOCC3)c3nc(C)c(Cc4ccc(Cl)cc4F)n3n2)n[nH]1 [gandotinib]
In short: as §1

[3] = compound: Cc1cc(SCc2sc(-c3ccc(C(F)(F)F)cc3)nc2C)ccc1OCC(=O)O
In short: as §1

doramapimod = compound: Cc1ccc(-n2nc(C(C)(C)C)cc2NC(=O)Nc2ccc(OCCN3CCOCC3)c3ccccc23)cc1 [doramapimod]
In short: as §1

ispinesib = compound: Cc1ccc(C(=O)N(CCCN)[C@@H](c2nc3cc(Cl)ccc3c(=O)n2Cc2ccccc2)C(C)C)cc1 [ispinesib]
In short: as §1

tozasertib = compound: Cc1cc(Nc2cc(N3CCN(C)CC3)nc(Sc3ccc(NC(=O)C4CC4)cc3)n2)n[nH]1 [tozasertib]
In short: as §1

[4] = compound: CS(=O)(=O)c1ccc(-c2cnc(N)c(C(=O)Nc3ccccc3)n2)cc1
In short: as §1

Measured: log2 fold change

MYO19 (UniProt Q96H55)
inactive: crizotinib 0.047 | [1] -0.215 | [2] 0.491 | duvelisib -0.07 | gandotinib -0.081 | [3] 0.158 | doramapimod 0.066 | ispinesib -0.065

MRM2 (UniProt Q9UI43)
Chain of UniProt Q9UI43 (Q9UI43 whole entry, looked up): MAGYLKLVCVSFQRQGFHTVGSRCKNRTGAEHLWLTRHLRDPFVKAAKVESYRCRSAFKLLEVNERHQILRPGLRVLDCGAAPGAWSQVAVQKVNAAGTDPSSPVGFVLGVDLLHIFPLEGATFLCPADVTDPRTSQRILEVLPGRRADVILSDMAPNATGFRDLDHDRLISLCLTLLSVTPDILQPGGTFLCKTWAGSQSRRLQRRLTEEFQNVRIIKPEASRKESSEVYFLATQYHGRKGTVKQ
inactive: [2] -0.042 | duvelisib 0 | tozasertib -0.119 | [3] 0.123

OAF (UniProt Q86UD1)
inactive: [4] -0.112 | ispinesib 0.014

MTHFD1, A0A384N5Y3
inactive: [4] 0.109 | [1] 0.117 | [2] -0.008 | duvelisib 0.108 | gandotinib -0.036 | tozasertib -0.11 | [3] 0.081 | ispinesib -0.082

NA (UniProt J3KR12)
inactive: crizotinib 0.251 | [1] 0.061 | doramapimod -0.017 | ispinesib 0.006

MITF (UniProt O75030)
inactive: [4] 0.026 | crizotinib -0.137 | gandotinib -0.13 | doramapimod 0.006

NA (UniProt B2RBV5)
Chain of UniProt B2RBV5 (B2RBV5 whole entry, looked up): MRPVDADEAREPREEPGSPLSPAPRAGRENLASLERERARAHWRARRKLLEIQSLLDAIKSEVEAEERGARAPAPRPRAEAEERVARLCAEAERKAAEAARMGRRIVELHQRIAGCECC
inactive: [4] -0.027 | [1] 0.064 | gandotinib 0

NRGN (UniProt Q92686)
Chain of UniProt Q92686 (Q92686 whole entry, looked up): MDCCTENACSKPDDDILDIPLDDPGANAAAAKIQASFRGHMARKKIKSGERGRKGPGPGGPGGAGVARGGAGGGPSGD
inactive: crizotinib 0.241 | [1] 0.043 | doramapimod -0.282 | ispinesib 0
active: gandotinib 0.891

NKAP (UniProt Q8N5F7)
inactive: crizotinib -0.113 | [1] -0.118 | [2] 0.013 | duvelisib 0.016 | gandotinib 0.041 | tozasertib 0.039 | [3] -0.034 | doramapimod 0.042 | ispinesib 0.001

MOB3B (UniProt Q86TA1)
Chain of UniProt Q86TA1 (Q86TA1 whole entry, looked up): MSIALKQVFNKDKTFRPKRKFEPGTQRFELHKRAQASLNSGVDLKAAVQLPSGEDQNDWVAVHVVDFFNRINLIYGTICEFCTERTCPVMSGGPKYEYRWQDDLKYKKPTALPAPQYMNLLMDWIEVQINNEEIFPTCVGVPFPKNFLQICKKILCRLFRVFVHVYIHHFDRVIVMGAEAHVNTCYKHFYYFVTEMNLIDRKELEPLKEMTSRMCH
inactive: crizotinib -0.078 | [2] 0.098 | gandotinib 0.039 | tozasertib -0.025 | doramapimod 0

NPC1L1 (UniProt Q9UHC9)
Chain of UniProt Q9UHC9 (Q9UHC9 whole entry, looked up): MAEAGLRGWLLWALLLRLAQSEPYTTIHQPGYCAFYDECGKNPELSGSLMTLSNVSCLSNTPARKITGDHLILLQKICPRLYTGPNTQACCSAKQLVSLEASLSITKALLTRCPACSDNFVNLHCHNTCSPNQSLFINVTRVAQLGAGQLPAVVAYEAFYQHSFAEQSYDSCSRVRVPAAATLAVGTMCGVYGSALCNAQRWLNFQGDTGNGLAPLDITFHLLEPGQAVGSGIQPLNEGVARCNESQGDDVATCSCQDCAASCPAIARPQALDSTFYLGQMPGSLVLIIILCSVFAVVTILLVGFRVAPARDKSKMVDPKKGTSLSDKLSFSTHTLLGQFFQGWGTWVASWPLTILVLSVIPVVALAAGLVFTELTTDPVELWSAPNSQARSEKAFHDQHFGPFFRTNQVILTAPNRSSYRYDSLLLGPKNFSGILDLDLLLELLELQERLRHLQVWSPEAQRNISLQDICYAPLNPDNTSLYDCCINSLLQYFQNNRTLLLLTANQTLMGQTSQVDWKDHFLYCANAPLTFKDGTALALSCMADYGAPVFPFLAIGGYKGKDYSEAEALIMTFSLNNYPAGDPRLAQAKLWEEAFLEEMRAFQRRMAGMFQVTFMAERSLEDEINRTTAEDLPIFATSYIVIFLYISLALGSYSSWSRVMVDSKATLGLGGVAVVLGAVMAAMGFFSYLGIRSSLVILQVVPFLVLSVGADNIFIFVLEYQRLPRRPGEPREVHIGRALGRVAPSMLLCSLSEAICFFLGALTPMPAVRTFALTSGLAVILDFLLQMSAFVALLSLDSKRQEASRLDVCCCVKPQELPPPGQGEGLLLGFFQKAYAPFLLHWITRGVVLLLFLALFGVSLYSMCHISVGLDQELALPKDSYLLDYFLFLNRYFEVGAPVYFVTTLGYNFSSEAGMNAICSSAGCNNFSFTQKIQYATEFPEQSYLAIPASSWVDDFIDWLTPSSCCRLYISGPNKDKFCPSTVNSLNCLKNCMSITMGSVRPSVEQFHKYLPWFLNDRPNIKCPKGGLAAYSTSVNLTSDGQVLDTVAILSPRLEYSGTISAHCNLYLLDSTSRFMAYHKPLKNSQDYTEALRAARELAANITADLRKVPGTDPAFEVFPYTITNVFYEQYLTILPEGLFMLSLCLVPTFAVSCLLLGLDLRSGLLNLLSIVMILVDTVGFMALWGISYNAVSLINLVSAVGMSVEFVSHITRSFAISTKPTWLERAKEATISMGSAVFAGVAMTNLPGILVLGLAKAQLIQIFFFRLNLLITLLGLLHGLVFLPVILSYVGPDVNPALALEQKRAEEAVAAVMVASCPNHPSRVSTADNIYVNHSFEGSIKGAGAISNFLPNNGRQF
inactive: [4] 0.002 | crizotinib -0.07 | [2] -0.044 | duvelisib 0.107 | tozasertib -0.059 | [3] -0.159 | doramapimod 0.033

NUDT1 (UniProt P36639)
inactive: [4] 0.185 | [1] 0.08 | [2] 0.107 | duvelisib 0.61 | gandotinib -0.167 | tozasertib -0.057 | [3] 0.017 | doramapimod -0.113 | ispinesib 0.012

MOB2 isoform 3 (UniProt Q70IA6)
Chain of UniProt Q70IA6 (Q70IA6 whole entry, looked up): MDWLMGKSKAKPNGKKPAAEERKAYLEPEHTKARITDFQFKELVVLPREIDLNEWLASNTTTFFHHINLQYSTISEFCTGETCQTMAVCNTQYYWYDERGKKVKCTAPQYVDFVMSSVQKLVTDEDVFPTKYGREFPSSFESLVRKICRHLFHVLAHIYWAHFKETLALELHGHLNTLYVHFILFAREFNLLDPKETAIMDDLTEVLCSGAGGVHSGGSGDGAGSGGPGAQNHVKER
inactive: [1] -0.166 | [2] 0.044 | gandotinib -0.093 | tozasertib -0.1 | ispinesib -0.025

OXR1 isoform 2 (UniProt Q8N573)
inactive: crizotinib -0.027 | [1] 0.187 | [2] -0.105 | duvelisib 0.024 | gandotinib -0.225 | tozasertib 0.005 | [3] 0.043 | doramapimod 0.022 | ispinesib -0.134

NA isoform 3 (UniProt Q4G0T1)
Chain of UniProt Q4G0T1 (Q4G0T1 whole entry, looked up): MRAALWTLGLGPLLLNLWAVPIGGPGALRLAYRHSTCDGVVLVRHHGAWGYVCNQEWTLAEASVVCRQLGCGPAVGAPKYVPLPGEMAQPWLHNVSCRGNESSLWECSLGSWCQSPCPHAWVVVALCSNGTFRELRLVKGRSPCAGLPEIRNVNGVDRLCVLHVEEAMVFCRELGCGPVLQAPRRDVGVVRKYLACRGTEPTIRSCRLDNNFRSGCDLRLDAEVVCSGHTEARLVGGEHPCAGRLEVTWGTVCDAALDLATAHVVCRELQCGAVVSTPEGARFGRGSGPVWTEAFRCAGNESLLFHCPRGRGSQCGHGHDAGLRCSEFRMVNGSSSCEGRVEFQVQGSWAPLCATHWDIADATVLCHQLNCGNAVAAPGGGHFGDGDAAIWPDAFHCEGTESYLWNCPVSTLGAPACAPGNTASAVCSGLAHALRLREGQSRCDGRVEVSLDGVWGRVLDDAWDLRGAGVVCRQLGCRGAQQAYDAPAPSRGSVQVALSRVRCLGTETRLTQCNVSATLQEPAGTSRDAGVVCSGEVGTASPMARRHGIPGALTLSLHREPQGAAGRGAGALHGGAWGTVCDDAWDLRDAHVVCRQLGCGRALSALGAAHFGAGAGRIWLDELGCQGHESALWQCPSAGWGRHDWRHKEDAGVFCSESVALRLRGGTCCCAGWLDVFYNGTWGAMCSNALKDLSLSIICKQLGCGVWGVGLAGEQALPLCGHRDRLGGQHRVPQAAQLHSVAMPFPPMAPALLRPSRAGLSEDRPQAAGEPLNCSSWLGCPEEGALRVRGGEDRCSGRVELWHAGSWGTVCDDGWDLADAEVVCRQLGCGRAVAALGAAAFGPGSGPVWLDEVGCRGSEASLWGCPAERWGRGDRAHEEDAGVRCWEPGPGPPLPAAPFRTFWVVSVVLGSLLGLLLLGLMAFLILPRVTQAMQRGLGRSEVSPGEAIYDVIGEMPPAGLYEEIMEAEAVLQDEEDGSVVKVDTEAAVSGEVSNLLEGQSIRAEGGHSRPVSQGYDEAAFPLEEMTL
inactive: [4] 0.023 | crizotinib -0.004 | [2] -0.157 | duvelisib 0.042 | tozasertib 0.005 | [3] -0.001 | doramapimod 0.077 | ispinesib -0.099

MLH1 (UniProt P40692)
inactive: [1] 0.042 | [2] -0.127 | duvelisib 0 | gandotinib -0.068 | tozasertib -0.124 | [3] 0.094

OVCA2 (UniProt Q8WZ82)
Chain of UniProt Q8WZ82 (Q8WZ82 whole entry, looked up): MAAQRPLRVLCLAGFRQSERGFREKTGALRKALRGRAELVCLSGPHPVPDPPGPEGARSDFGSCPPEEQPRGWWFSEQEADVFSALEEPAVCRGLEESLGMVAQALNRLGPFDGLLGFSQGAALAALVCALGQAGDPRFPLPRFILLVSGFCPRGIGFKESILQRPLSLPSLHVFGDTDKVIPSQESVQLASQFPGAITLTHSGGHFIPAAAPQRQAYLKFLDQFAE
inactive: crizotinib 0.064 | gandotinib -0.232 | doramapimod -0.186 | ispinesib 0.026

NUDT6 (UniProt P53370)
Chain of UniProt P53370 (P53370 whole entry, looked up): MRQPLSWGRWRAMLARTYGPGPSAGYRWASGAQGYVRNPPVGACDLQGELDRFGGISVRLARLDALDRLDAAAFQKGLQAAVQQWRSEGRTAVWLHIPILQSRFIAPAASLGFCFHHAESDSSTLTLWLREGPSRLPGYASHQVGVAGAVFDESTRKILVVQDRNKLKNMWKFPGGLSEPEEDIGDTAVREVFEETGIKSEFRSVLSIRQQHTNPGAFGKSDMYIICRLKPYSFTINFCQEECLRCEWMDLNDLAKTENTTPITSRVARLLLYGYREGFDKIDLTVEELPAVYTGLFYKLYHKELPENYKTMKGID
inactive: crizotinib 0.069 | [1] 0.122 | [2] 0.6 | duvelisib 0.019 | tozasertib -0.036 | [3] -0.094 | doramapimod -0.127 | ispinesib -0.097

MORC2 (UniProt Q9Y6X9)
inactive: crizotinib 0.027 | [1] 0.065 | doramapimod -0.042

NOS1AP (UniProt O75052)
inactive: [1] 0.101 | [2] 0.237 | tozasertib -0.164 | ispinesib -0.279

NAP1L1 (UniProt B7Z9C2)
inactive: crizotinib -0.015 | duvelisib 0.327 | gandotinib 0.041 | [3] 0.433 | doramapimod 0.155

MYSM1 (UniProt Q5VVJ2)
inactive: [4] 0.067 | crizotinib -0.091 | doramapimod -0.045 | ispinesib 0.128

NA, A0A494C071
inactive: [1] 0.137 | [2] 0.043 | duvelisib 0.007 | gandotinib -0.352 | tozasertib -0.152 | [3] -0.102 | doramapimod 0.104
active: crizotinib -0.887

NCBP2AS2 (UniProt Q69YL0)
inactive: [4] -0.092 | [2] -0.027 | duvelisib 0.037 | gandotinib -0.064 | tozasertib -0.034 | [3] 0.044
active: ispinesib -0.48

NCOA5 (UniProt Q9HCD5)
Chain of UniProt Q9HCD5 (Q9HCD5 whole entry, looked up): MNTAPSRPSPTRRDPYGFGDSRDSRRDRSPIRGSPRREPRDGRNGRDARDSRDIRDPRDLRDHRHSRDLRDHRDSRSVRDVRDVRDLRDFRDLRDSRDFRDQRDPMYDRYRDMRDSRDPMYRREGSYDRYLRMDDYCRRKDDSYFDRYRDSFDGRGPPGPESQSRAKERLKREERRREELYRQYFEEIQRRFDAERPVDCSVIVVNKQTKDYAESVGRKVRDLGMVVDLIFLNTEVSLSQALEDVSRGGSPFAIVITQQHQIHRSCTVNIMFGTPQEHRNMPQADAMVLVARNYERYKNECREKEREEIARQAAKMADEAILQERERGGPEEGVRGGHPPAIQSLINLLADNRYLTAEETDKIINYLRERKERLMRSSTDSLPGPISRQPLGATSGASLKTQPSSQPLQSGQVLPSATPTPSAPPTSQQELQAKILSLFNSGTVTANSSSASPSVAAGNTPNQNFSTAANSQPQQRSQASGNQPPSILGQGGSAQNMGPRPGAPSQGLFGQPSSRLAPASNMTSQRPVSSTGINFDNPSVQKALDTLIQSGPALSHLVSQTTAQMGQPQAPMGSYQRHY
inactive: [4] -0.005 | crizotinib -0.131 | duvelisib -0.155 | gandotinib 0.05 | [3] 0.052 | doramapimod 0.168 | ispinesib 0.02

MSANTD2 (UniProt Q6P1R3)
inactive: [4] 0.295 | [1] 0.089 | duvelisib 0.019 | tozasertib 0.064 | [3] 0.039

NPM3 (UniProt O75607)
Chain of UniProt O75607 (O75607 whole entry, looked up): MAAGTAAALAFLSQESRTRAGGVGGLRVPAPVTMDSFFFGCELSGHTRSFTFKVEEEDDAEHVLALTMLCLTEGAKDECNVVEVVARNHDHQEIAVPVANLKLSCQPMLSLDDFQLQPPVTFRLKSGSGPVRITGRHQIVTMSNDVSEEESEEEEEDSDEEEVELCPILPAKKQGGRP
inactive: [4] -0.125 | crizotinib 0.001 | [2] -0.043 | duvelisib 0.022 | gandotinib 0.109 | tozasertib -0.034 | [3] -0.011 | doramapimod 0.024 | ispinesib 0.022

MYH16 (UniProt Q9H6N6)
inactive: [4] -0.33 | crizotinib -0.097 | [2] -0.012 | gandotinib -0.279 | tozasertib -0.027 | doramapimod 0.399

NELFCD (UniProt Q8IXH7)
inactive: crizotinib 0.349 | [1] 0.145 | [2] 0.006 | duvelisib 0.13 | gandotinib -0.327 | [3] 0.249 | doramapimod 0.025

MMADHC (UniProt Q9H3L0)
Chain of UniProt Q9H3L0 (Q9H3L0 whole entry, looked up): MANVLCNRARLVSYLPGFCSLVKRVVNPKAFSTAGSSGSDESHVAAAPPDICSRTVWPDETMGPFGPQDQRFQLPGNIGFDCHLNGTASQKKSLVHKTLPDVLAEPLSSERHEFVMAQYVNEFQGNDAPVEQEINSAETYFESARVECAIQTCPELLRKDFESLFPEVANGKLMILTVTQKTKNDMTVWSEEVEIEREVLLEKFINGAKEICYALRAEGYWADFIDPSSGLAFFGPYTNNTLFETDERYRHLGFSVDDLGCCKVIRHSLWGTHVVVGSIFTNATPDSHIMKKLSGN
inactive: crizotinib 0.065 | [2] 0.093 | duvelisib 0.007 | gandotinib -0.087 | tozasertib -0.001 | [3] 0.084 | doramapimod 0.099 | ispinesib -0.038

NOLC1 isoform 3 (UniProt Q14978)
inactive: [2] -0.305

PAFAH2 (UniProt Q99487)
inactive: [4] 0.005 | crizotinib 0.029 | [2] 0.08 | duvelisib 0.215 | tozasertib -0.011 | [3] -0.057 | doramapimod 0.053 | ispinesib -0.044

NA, A0A2R8Y3M9
inactive: [4] -0.084 | crizotinib 0.013 | [2] -0.011 | duvelisib -0.299 | gandotinib -0.099 | [3] -0.107 | doramapimod -0.008 | ispinesib -0.125
